Drawing on PubChem BioAssay (Tox21), this text covers Potency and activity change for 32 compounds.

“And” between values parts separate entries of the source, which are not always exact repeats. Identical values can stand only once. Records with an inconclusive call do not appear. The source made the active and inactive calls. Unless noted, the call rests on the fitted dose curve; in most records, active means well fitted curve in the direction sought with a large enough effect in the repeat runs; inconclusive means weak or mixed curves; inactive means no such curve, though single readings can be large; an effect the other way counts as inactive or inconclusive.

A short description of test [1]: qHTS assay to identify small molecule antagonists of the glucocorticoid receptor (GR) signaling pathway - cell viability counter screen (AID 720693). Further: nearly all actives have a fitted effect of over 55% in size. Further: potency means the concentration at half of the fitted maximal effect.
A short description of test [2]: qHTS assay for identifying genotoxic compounds that show differential cytotoxicity against isogenic chicken DT40 cell lines with known DNA damage response pathways - Rad54/Ku70 mutant cell line (AID 743015). Further: nearly all actives have a fitted effect of over 60% in size. Further: potency means the concentration at half of the fitted maximal effect. In general terms: In qHTS, concentration-response curves come from the screen itself.
The nature of test [3]: qHTS assay to identify small molecule antagonists of the androgen receptor (AR) signaling pathway - cell viability counter screen (AID 743033; further: nearly all actives have a fitted effect of over 45% in size; further: potency means the concentration at half of the fitted maximal effect).
The target of test [4] is Androgen receptor (Homo sapiens) (UniProt P10275). Briefly: qHTS assay to identify small molecule antagonists of the androgen receptor (AR) signaling pathway (AID 743035; active means well fitted inhibition curve with a large enough effect in the signal ratio in the repeat runs, not every such curve was filed as active; the % refers to the signal ratio). In outline:
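Steps: seed AR-UAS-bla GripTite HEK293 cells, incubate 4 h at 37C; pin in test compound, then add agonist R1881; incubate 16 h at 37C; add LiveBLAzer B/G FRET substrate, 2 h at room temperature; read fluorescence.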

Test [5] shares this target. The experiment in a line: qHTS assay to identify small molecule agonists of the androgen receptor (AR) signaling pathway (AID 743036; active means well fitted activation curve with a large enough effect in the signal ratio in the repeat runs, with a control signal flat, not every such curve was filed as active; the % refers to the signal ratio; further: potency means the concentration at half of the fitted maximal effect). In outline: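 Quantitative HTS of the Tox21 10K library in HEK293 cells bearing a stably integrated UAS-controlled beta-lactamase reporter. Compound exposure lasted 16 h at 37C. Reporter activity was detected by FRET substrate fluorescence after 2 h at room temperature.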

Test [6] shares this target. Briefly: qHTS assay to identify small molecule agonists of the androgen receptor (AR) signaling pathway using the MDA cell line (AID 743040; further: nearly all actives have a fitted effect of over 20% in size). The conditions noted are these: MDA-kb2 AR-luc cells, MMTV luciferase, 16 h; activity change: at 70.3 µM (top of the series), stronger effect = higher value. In outline:
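Testing was done with the MDA-kb2 AR-luc line, a human breast carcinoma stably transfected with MMTV-luciferase containing AR and GR response elements. Cells were exposed 16 h at 37C before ONE-Glo luminescence detection.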

The nature of test [7]: qHTS assay to identify small molecule antagonists of the androgen receptor (AR) signaling pathway using the MDA cell line - cell viability counter screen (AID 743041; further: nearly all actives have a fitted effect of over 45% in size; further: potency means the concentration at half of the fitted maximal effect). In outline:
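Compound exposure lasted 16 h at 37C in MDA-kb2 AR-luc cells stimulated with R1881. Protease-based CellTiter-Fluor reagent was applied for the final 30 min and fluorescence measured.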

Test [8] deals with Androgen receptor (Homo sapiens) (UniProt P10275). The experiment in a line: qHTS assay to identify small molecule antagonists of the androgen receptor (AR) signaling pathway using the MDA cell line (AID 743042; further: nearly all actives have a fitted effect of over 55% in size). In outline:
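MDA-kb2 breast carcinoma cells carrying MMTV-luciferase (AR/GR responsive) were co-treated with compounds and the agonist R1881 for 16 h at 37C. Inhibition read as ONE-Glo luminescence; CellTiter-Fluor fluorescence measured in parallel for cytotoxicity.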

Test [9] in a line: qHTS assay for identifying genotoxic compounds that show differential cytotoxicity against isogenic chicken DT40 cell lines with known DNA damage response pathways - wild type cell line (AID 743012). Further: nearly all actives have a fitted effect of over 60% in size. Further: potency means the concentration at half of the fitted maximal effect. In outline:
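Cytotoxicity in repair-proficient parental chicken DT40 cells serves as the comparator for Rad54/Ku70- and Rev3-deficient lines. Cells were exposed to compounds for 40 h at 37 C/5% CO2, and ATP-based luminescence (CellTiter-Glo) measured viability.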

Test [10] in a line: qHTS assay for identifying genotoxic compounds that show differential cytotoxicity against isogenic chicken DT40 cell lines with known DNA damage response pathways - Rev3 mutant cell line (AID 743014). Further: nearly all actives have a fitted effect of over 55% in size. Further: potency means the concentration at half of the fitted maximal effect.
On the % scale 0 is the no-effect control and ±100 the full control effect.

Sequence of Androgen receptor (Homo sapiens) (P10275 whole entry, looked up): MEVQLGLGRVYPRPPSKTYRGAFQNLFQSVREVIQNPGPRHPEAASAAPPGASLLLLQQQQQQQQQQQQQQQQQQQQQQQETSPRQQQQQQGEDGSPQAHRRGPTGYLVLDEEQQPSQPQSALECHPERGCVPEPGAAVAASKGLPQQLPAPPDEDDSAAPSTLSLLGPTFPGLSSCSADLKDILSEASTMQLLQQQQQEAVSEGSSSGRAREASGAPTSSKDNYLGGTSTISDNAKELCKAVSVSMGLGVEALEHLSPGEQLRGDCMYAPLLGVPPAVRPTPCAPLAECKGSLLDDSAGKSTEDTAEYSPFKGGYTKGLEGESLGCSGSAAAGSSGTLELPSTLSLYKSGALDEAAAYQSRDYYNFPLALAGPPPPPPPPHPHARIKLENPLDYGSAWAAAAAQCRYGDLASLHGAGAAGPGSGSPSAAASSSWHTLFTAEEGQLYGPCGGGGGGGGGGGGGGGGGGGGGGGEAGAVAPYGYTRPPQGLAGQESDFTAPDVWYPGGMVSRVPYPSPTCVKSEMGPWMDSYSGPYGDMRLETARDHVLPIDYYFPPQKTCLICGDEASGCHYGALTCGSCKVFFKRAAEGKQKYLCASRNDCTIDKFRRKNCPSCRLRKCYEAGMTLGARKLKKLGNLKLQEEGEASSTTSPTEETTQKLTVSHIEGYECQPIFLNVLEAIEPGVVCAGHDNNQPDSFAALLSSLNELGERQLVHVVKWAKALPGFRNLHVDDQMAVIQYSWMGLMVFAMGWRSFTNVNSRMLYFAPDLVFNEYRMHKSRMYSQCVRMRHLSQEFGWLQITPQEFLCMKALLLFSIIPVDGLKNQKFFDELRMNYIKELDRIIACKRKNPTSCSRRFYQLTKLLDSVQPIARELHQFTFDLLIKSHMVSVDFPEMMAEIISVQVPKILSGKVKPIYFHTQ

For `COC(=O)C1(O)c2ccccc2-c2ccccc21`, the Potency result in test [1], in test [2], in test [3], in test [4], in test [5] and in test [6] was “inactive” in each case. Further, the Potency entry in test [7] and in test [8] was “inactive” throughout.

`O=C(O)COc1cc(Cl)c(Cl)cc1Cl`: the Potency result in [9], in test [10], in test [2], in test [3], in test [4] and in [6] was “inactive” each time. Besides, the Potency entry in test [7] and in test [8] was “inactive” each time.

`COc1ccc2c(c1OC)C(=O)O[C@H]2[C@@H]1c2cc3c(cc2CCN1C)OCO3`: the Potency entry in [1], in test [10], in test [3], in [4], in test [5] and in test [6] was “inactive” in each case. For the same compound, the Potency result in [7] and in [8] was “inactive” each time.

Turning to `Nc1ccc2c(c1)Cc1ccccc1-2`, the Potency result in test [1] and in test [3] was “inactive” each time.

In the case of `CC(=O)OC(c1ccccc1)C(Cl)(Cl)Cl` (centres undefined), the Potency result in test [1], in test [10] and in test [7] was “inactive” throughout.

For the compound `CC(C)(C)N(NC(=O)c1ccc(Cl)cc1)C(=O)c1ccccc1`, the Potency result in [1], in test [3], in [5], in [6], in [7] and in [8] was “inactive” throughout. In addition, in test [2], the Potency was 43 µM (active).

Turning to `O=C(O)C(F)(F)C(F)(F)C(F)(F)C(F)(F)C(F)(F)C(F)(F)C(F)(F)C(F)(F)F`, the Potency entry in [1], in [10], in test [2], in [3] and in test [7] was “inactive” each time.

On to `CCCN(CCC)C(=O)Cc1c(-c2ccc(Cl)cc2)nc2ccc(Cl)cn12`, for which the Potency entry in test [1], in test [10], in [2], in [3] and in test [7] was “inactive” in each case.

For the compound `CCCCCCCCn1sccc1=O`, the Potency was 4.87 µM (active) and 454 nM (active) in test [9]; 2.17 µM (active) and 719 nM (active) in [10]; 3.07 µM (active) and 1.02 µM (active) in test [2]; 4.37 µM (active) and 20.4 µM (active) in test [3]; 36 µM (active) in test [7].

For `CN(C1CCCCC1)C1CCCCC1`, the Potency entry in test [1], in test [3], in test [4], in test [5], in test [6] and in test [7] was “inactive” in each case. Further, the Potency entry in test [8] is “inactive”. The Potency in test [10] is 9.69 µM (active); in [2], 17.2 µM (active).

As to `CCOC(=O)C1OC1(C)c1ccccc1` (centres undefined), the Potency entry in [9], in [10], in [2], in [3] and in test [7] was “inactive” each time.

Consider `CC(C)CCCCCCCOC(=O)c1ccccc1C(=O)OCCCCCCCC(C)C`, for which the Potency entry in test [1], in [9] and in test [7] was “inactive” throughout.

For `Cc1cccc(C)c1NC1=NCCCS1`, the Potency entry in [1], in test [10] and in [7] was “inactive” in each case.

In the case of `C#C[C@]1(O)CC[C@H]2[C@@H]3CCC4=CC(=O)CCC4=C3C=C[C@@]21CC`, the Potency was 10.6 µM (active) in [9], 13.3 µM (active) in [10] and 13.3 µM (active) in test [2]. In addition, the Potency result in test [3] and in test [7] was “inactive” in each case.

Consider `COc1cc(C[C@@H](C)N)c(OC)cc1Br`, for which the Potency result in [1], in test [3] and in test [7] was “inactive” in each case. The Potency in test [9] was 70.4 µM (active).

Turning to `O=C(Cc1ccccc1)OCCc1ccccc1`, the Potency result in test [1], in test [3] and in test [7] was “inactive” throughout. The Potency in test [9] was 68.6 µM (active).

For `CC(C)C1(C)N=C(c2ncccc2C(=O)O)NC1=O` (centres undefined), the Potency entry in [1], in [2], in [3] and in test [7] was “inactive” each time.

For `CCCC[N+]1(C)[C@@H]2CC(OC(=O)[C@H](CO)c3ccccc3)C[C@H]1[C@@H]1O[C@@H]12` (some centres undefined), the Potency entry in test [1], in [10], in [2] and in test [7] was “inactive” in each case.

Consider `[Cl-].[Cl-].[Hg+2]`, for which the Potency was 841 nM (active) and 3.84 µM (active) and 193 nM (active) in test [9]; 2.66 µM (active) and 1.92 µM (active) and 386 nM (active) in test [10]; 1.68 µM (active) and 1.36 µM (active) and 217 nM (active) in test [2]; 9.52 µM (active) and 1.54 µM (active) and 9.77 µM (active) in [3]; 24.8 µM (active) and 54.2 µM (active) and 61.1 µM (active) in test [7].

Regarding `CCOc1cccc(C2(N3CCN(c4ccccc4)CC3)CCC(C)CC2)c1` (centres undefined), the Potency entry in test [1], in [9], in test [3] and in test [7] was “inactive” in each case.

For the compound `NCCc1cc(O)c(O)cc1O`, the Potency result in [1], in [3] and in test [7] was “inactive” throughout. The Potency in test [9] was 23.7 µM (active).

For the compound `C[C@H]1[C@@H]2Cc3ccc(O)cc3[C@@]1(C)CCN2C`, the Potency result in test [1], in [3] and in [7] was “inactive” in each case.

As to `CC(C)CCON=O`, the Potency result in [9], in [10], in test [2], in [3] and in test [7] was “inactive” throughout.

In the case of `CC(C)(C#N)C(C)(C)C#N`, the Potency entry in test [9], in [10], in [2], in test [3] and in test [7] was “inactive” in each case.

Regarding `Nc1cccc2ccccc12`, the Potency result in test [1], in [3] and in test [7] was “inactive” each time.

In the case of `C=CCc1ccc(OC(=O)Cc2ccccc2)c(OC)c1`, the Potency result in test [1] and in test [7] was “inactive” in each case.

`CCC1(CCC(C)C)C(=O)NC(=O)NC1=O`: the Potency result in [9], in test [10], in [2], in test [3], in [4] and in test [6] was “inactive” throughout. For the same compound, the Potency entry in test [7] and in test [8] was “inactive” throughout.

Take `CC[N+]1(CCOC(=O)C(O)(c2ccccc2)c2ccccc2)CCCCC1`: the Potency result in [1], in test [2], in [3] and in test [7] was “inactive” throughout.

For the compound `C[C@]12C=CC3=C4CCC(=O)C=C4CC[C@H]3[C@@H]1CC[C@@H]2O`, the Potency is 24.4 µM (active) in test [1], 68.1 µM (active) in test [10], 60.7 µM (active) in [2] and 0.0027 µM (active) in test [5]. Further, the Potency result in test [3], in [7] and in [8] was “inactive” in each case. The activity change in test [6] is 189% (active).

Turning to `C[N+](C)(C)CC1CO1` (centres undefined), the Potency result in [1], in test [4], in [5], in [6], in test [7] and in test [8] was “inactive” in each case. Also, in test [10], the Potency was 13.7 µM (active).

For the compound `C[C@H](N)[C@H](O)c1ccc(O)c(O)c1`, the Potency is 13.3 µM (active) in [9], 11.9 µM (active) in [10] and 16.8 µM (active) in test [2]. The Potency result in test [3] and in test [7] was “inactive” throughout.

On to `OC[P+](CO)(CO)CO`, for which the Potency entry in test [9], in test [10], in test [3] and in [7] was “inactive” throughout.
